Experiments:
Test in all cases: log2 ratio of Biotin-Ahx-Ub-VS probe labelling (fragment/DMSO); higher = less target engagement (more negative = stronger competition), active = hit call of the paper (q ≤ 0.05, log2 ratio ≤ -1)
Conditions in all cases: compound concentration: 200 uM; treatment time: 3 h
OTUD6B = target: T1, OTUD6B (UniProt Q8N6M0)
T1 sequence (whole entry): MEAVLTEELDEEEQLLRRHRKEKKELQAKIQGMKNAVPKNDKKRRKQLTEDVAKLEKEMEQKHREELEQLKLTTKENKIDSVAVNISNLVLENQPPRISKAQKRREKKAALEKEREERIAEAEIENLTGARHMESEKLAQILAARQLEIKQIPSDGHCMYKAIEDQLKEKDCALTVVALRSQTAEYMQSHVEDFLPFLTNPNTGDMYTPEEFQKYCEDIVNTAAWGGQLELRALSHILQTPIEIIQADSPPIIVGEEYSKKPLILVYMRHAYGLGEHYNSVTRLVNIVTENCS
Outline: (§1)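 HEK293T lysate, 495 µg per sample in Tris/CHAPS/IGEPAL buffer with protease inhibitors, was treated in triplicate with fragment at 200 µM or vehicle for 3 h and then with Biotin-Ahx-Ub-VS at 0.5 µM final for 1 h. Labelled DUBs were NeutrAvidin-enriched, digested with LysC and trypsin, and run by diaPASEF LC-MS/MS. Spectronaut label-free quantities were global-median-normalised, and values are average log2 fragment/vehicle ratios by unpaired t-test on proteins with ≥2 unique peptides.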

OTUD7B = target: T2, OTUD7B (UniProt Q6GQQ9)
T2 sequence (whole entry): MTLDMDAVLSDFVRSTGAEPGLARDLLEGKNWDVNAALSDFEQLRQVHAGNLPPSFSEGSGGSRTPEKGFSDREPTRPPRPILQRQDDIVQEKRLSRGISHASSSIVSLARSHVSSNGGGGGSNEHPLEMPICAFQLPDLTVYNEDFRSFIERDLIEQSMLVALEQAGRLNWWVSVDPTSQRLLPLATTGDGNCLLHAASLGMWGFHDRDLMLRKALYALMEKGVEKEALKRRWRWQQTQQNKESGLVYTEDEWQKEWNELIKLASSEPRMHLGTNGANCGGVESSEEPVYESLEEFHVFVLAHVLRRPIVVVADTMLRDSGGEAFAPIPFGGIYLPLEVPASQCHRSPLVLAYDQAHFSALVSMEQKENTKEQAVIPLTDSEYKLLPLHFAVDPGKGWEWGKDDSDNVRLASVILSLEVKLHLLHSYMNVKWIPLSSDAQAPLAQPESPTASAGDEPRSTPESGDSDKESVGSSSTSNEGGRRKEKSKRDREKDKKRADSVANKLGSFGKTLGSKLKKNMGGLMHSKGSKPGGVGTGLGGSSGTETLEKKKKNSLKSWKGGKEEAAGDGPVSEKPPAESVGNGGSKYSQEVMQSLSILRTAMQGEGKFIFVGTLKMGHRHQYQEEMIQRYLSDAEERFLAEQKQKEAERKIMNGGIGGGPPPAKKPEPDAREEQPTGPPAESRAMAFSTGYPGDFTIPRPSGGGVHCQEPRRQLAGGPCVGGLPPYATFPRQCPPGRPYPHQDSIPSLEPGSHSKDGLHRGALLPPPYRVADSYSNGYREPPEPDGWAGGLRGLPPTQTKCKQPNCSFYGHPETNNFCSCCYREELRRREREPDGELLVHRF
Outline: as §1

PRPF8 = PRPF8 (UniProt Q6P2Q9)
Outline: as §1

PSMD7 = target: T3, PSMD7 (UniProt P51665)
T3 sequence (whole entry): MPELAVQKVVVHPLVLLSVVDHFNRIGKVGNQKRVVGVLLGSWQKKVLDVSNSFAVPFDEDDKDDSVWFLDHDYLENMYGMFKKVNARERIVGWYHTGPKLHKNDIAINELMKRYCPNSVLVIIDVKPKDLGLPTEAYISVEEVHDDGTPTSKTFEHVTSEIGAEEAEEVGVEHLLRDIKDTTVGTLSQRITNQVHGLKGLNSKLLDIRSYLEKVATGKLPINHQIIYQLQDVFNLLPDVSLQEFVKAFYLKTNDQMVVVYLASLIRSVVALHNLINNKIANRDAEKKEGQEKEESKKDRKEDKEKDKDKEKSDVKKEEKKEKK
Outline: as §1

UCHL1 = UCHL1 (UniProt P09936)
Outline: as §1

UCHL3 = target: T4, UCHL3 (UniProt P15374)
T4 sequence (whole entry): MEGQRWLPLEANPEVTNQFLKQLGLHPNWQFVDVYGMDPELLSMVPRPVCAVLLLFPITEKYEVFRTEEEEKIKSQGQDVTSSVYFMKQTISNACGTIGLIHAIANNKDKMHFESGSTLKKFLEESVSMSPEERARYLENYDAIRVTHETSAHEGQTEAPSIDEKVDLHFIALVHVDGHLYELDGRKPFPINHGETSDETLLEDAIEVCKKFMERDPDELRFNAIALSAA
Outline: as §1

UCHL5 = target: T5, UCHL5 (UniProt Q9Y5K5)
T5 sequence (whole entry): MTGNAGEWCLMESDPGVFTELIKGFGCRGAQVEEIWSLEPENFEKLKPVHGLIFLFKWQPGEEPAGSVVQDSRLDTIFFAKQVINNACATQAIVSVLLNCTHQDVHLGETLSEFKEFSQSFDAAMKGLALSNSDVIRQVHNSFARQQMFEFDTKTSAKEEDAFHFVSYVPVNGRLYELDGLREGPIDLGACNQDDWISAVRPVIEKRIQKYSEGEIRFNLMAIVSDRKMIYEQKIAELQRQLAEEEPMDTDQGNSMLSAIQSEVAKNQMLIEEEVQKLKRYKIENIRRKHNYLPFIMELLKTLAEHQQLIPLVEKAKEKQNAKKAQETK
Outline: as §1

USP10 = USP10 (UniProt Q14694)
Outline: as §1

USP15 = target: T6, USP15 (UniProt Q9Y4E8)
T6 sequence (whole entry): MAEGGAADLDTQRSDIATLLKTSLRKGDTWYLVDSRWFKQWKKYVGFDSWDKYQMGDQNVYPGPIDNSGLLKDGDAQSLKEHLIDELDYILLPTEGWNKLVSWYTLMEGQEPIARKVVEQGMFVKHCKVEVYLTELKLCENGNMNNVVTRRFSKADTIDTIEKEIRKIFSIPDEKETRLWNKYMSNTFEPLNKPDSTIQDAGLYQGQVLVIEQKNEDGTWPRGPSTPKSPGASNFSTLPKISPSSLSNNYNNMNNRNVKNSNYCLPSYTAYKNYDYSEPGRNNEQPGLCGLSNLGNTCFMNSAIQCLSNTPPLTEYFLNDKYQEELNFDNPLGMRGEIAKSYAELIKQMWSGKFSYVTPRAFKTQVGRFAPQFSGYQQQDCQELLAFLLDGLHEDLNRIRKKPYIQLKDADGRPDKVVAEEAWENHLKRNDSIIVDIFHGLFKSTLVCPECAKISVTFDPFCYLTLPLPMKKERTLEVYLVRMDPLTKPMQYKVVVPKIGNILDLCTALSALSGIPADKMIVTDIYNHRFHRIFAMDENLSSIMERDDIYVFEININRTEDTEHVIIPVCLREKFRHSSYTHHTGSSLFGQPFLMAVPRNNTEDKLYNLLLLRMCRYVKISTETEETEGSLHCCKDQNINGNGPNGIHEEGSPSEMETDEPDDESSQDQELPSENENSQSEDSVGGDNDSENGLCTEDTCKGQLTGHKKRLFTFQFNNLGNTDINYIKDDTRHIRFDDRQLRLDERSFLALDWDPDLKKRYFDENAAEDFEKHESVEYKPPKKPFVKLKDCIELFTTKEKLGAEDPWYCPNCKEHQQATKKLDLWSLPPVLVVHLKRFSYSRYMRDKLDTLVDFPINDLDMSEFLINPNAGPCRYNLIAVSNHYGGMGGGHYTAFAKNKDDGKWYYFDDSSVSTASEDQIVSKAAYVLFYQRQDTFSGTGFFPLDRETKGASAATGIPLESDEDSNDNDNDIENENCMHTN
Outline: as §1

USP16 = USP16 (UniProt Q9Y5T5)
Outline: as §1

Measured: log2 ratio of Biotin-Ahx-Ub-VS probe labelling

UCHL1, sequence (P09936 whole entry, looked up): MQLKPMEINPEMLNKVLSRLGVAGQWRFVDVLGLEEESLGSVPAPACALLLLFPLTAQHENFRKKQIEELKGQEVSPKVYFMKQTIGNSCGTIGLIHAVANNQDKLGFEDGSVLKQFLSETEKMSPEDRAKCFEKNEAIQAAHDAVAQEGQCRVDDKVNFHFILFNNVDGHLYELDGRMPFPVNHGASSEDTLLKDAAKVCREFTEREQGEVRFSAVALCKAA
USP16, sequence (Q9Y5T5 whole entry, looked up): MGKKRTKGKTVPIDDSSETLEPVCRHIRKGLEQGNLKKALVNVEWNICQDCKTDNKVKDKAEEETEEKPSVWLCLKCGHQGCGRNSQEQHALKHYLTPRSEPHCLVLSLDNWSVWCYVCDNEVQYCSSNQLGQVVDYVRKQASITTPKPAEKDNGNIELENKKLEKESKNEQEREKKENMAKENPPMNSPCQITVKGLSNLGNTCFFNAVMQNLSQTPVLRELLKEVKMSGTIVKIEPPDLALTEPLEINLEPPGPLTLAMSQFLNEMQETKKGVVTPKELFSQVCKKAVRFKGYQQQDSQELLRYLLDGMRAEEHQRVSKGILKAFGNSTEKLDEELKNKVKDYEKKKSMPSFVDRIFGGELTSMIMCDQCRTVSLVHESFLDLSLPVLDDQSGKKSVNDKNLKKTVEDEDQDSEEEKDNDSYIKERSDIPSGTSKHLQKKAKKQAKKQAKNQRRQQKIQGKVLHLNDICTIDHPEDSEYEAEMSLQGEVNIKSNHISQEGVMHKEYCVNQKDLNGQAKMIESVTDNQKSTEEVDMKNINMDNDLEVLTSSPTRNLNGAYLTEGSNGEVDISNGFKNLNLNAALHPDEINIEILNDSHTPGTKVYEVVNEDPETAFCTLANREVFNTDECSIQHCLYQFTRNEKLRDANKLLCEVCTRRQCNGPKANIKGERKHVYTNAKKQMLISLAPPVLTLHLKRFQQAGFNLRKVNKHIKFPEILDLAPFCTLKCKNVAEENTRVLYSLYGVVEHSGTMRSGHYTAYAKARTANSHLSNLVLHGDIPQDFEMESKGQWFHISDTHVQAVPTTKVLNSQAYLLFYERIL
USP10, sequence (Q14694 whole entry): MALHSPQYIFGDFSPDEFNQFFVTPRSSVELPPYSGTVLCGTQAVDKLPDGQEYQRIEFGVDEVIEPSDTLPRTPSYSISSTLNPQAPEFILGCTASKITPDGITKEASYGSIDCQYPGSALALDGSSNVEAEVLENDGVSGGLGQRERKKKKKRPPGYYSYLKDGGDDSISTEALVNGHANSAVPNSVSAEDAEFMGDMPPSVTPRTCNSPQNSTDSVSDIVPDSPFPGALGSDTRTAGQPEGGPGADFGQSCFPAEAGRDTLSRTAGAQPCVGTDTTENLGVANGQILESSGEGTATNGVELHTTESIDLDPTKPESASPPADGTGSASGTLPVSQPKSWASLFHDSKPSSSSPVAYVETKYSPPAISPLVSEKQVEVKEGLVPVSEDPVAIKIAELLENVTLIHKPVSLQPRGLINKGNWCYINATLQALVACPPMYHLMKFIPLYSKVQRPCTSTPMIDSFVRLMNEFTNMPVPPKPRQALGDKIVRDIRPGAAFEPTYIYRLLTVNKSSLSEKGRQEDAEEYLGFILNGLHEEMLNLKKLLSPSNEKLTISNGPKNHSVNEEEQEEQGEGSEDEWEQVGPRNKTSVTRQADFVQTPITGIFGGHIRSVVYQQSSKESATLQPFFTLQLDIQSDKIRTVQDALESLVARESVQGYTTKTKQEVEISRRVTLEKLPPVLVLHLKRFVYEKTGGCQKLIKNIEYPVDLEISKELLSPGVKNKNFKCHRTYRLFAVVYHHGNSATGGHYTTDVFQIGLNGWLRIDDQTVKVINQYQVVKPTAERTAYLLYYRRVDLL

O=C(CN1CCN(C(=O)CCl)CC1)Nc1cccc(F)c1
active: UCHL1 -1.08
inactive: OTUD6B -0.321 | OTUD7B -0.452 | PRPF8 -0.19 | PSMD7 -0.137 | UCHL3 -0.122 | UCHL5 -0.336 | USP10 0.0386 | USP15 -0.225 | USP16 -0.245

From the supplement of paper PMC11732987, “Enantioselective OTUD7B fragment discovery through chemoproteomics screening and high-throughput optimisation” (Communications Chemistry, 2025)
